# Measurements from PubChem BioAssay (NCATS).
# Inconclusive results are not listed. A call without a number means that no potency is given here. Values without a mark were called inactive. Calls of active or inactive are those of the source. Calls follow the shape of the dose curve; as a rule, active = well fitted cell-killing curve with a large enough effect; inconclusive = small, poorly fitted or top-dose-only effect; inactive = no such curve, though single readings can be large or run the other way.
# Assay: qHTS of pediatric cancer cell lines to identify multiple opportunities for drug repurposing: Primary screen for Rh41 cells (AID 1347108); also: nearly all actives have a fitted effect of over 70% in size;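 as to activity change, negative = cytotoxic: luminescence drop marks cytotoxic hits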
# Details: Rh41 rhabdomyosarcoma viability, CellTiter-Glo luminescence, 48 h; series mostly up to 46 µM
# Procedure, shortened: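 Cells seeded at 500-1,000 cells/well in growth media, rested 5 hours at 37 degrees C, 5% CO2, then dosed; MIPE compounds at 11-point (from 0.78 nM) and NPC at 8-point (from 0.59 nM) final concentrations. Viability by CellTiter-Glo luminescence after 48 hours.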
# Potency is read from the fitted curve at half-maximal effect.
SMILES,Potency,"activity change, negative = cytotoxic"
COc1c(C)c2c(c(O)c1CC=C(C)CCC(=O)OCCN1CCOCC1)C(=O)OC2,inactive,
COc1ccc(Cn2ccc3ccc(C(=O)NO)cc32)cc1,inactive,
CN(C)CCOc1ccc(C(=C(CCCl)c2ccccc2)c2ccccc2)cc1,inactive,
CCN1CCN(c2ccc(Nc3cc(N(C)C(=O)Nc4c(Cl)c(OC)cc(OC)c4Cl)ncn3)cc2)CC1,inactive,
O=c1[nH]c(=O)n([C@H]2C[C@@H](O)[C@@H](CO)O2)cc1C(F)(F)F,inactive,
CCN1C[C@H](C)n2c(c(O)c3c(=O)n(Cc4ccc(F)c(Cl)c4)nc(C(=O)NC)c32)C1=O,inactive,
O=C(NCCCCN1CCOCC1)c1cc2ccccc2o1,inactive,
O=C(Nc1cccc2c(=O)cc(-c3nn[nH]n3)oc12)c1ccc(OCCCCc2ccccc2)cc1,inactive,
CO[C@H]1C=CO[C@@]2(C)Oc3c(C)c(O)c4c(O)c(c(C=NN5CCN(C)CC5)c(O)c4c3C2=O)NC(=O)C(C)=CC=C[C@H](C)[C@H](O)[C@@H](C)[C@@H](O)[C@@H](C)[C@H](OC(C)=O)[C@H]1C,,-8.55% [at 9.22 µM]
CC1=C(C(=O)Nc2cc3cn[nH]c3cc2F)C(c2ccc(C(F)(F)F)cc2)CC(=O)N1 (stereo not drawn),inactive,
O=c1[nH]c(=O)n([C@H]2C[C@@H](O)[C@@H](CO)O2)cc1I,inactive,
O[C@@H](COc1cccc2ncccc12)CN1CCN(C2c3ccccc3[C@@H]3[C@H](c4ccccc42)C3(F)F)CC1 (stereo partly drawn),18.7 µM (active),
Cc1cccc(Nc2nc(N[C@@H]3CCCC[C@H]3N)ncc2C(N)=O)c1,11.8 µM (active),
